{"source": "PubChem BioAssay (EPA / NIEHS)", "key": {"[1]": {"target": "human Caspase 10 (CASP10), CASP10 (gene 843) (UniProt Q92851)", "sequence (Q92851 whole entry, looked up)": "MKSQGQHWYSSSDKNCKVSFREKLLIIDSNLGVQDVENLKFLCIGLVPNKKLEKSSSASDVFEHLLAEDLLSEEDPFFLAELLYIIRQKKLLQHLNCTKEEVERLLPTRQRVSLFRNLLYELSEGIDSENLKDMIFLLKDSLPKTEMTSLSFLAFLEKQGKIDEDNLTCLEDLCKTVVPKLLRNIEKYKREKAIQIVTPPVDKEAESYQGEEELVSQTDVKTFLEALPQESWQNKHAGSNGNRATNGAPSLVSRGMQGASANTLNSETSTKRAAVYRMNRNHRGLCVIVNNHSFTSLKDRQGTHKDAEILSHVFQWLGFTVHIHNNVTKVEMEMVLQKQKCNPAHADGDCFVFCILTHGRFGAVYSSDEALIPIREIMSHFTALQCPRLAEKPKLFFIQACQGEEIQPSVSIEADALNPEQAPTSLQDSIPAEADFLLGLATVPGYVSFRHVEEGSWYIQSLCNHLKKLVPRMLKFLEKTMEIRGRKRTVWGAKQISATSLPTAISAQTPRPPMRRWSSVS", "experiment": "NVS_ENZ_hCASP10: NovaScreen (NVS) Enzymatic Assay for human Caspase 10 (CASP10) (AID 2283133)", "outline": "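Recombinant human caspase-10 from E. coli, cell-free fluorogenic substrate assay read 1 h after dosing. Primary duplicate screen at 25 uM; hits (e.g. ≥30% inhibition) run singly in concentration-response up to 50 uM, normalised to DMSO.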"}, "[2]": {"target": "human Ephrin type-B Receptor 2 (EphB2), EPHB2 (gene 2048) (UniProt P29323)", "experiment": "NVS_ENZ_hEphB2: NovaScreen (NVS) Enzymatic Assay for human Ephrin type-B Receptor 2 (EphB2) (AID 2283156)", "outline": "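Recombinant kinase with fluorescent substrate, product separated by electrophoretic mobility shift, read 1 h after dosing. Duplicate 25 uM screen, then singleton concentration-response to 50 uM max; loss of signal versus DMSO.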"}, "[3]": {"target": "human Caspase 5 (CASP5), CASP5 (gene 838) (UniProt P51878)", "sequence (P51878 whole entry, looked up)": "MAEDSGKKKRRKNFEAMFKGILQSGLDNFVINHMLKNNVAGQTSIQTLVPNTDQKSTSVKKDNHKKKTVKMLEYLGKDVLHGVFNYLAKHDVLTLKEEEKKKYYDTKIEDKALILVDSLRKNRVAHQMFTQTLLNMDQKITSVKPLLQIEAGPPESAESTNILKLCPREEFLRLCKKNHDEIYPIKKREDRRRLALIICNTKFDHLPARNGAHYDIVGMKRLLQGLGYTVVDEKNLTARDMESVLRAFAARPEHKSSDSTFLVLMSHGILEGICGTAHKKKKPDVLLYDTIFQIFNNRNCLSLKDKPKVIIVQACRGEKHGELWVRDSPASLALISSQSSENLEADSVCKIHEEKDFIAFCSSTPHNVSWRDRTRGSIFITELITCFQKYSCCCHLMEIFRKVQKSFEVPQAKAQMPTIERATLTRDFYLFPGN", "experiment": "NVS_ENZ_hCASP5: NovaScreen (NVS) Enzymatic Assay for human Caspase 5 (CASP5) (AID 2283137)", "outline": "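Recombinant E. coli-expressed human caspase 5 in a cell-free enzyme assay; fluorescence intensity read 2 hours after chemical dosing. Single-concentration duplicate screen at 25 uM, then concentration-response up to 50 uM for hits; DMSO negative control.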"}, "Caspase-3 (Homo sapiens)": {"target": "Caspase-3 (Homo sapiens) (UniProt P42574)", "sequence (P42574 whole entry, looked up)": "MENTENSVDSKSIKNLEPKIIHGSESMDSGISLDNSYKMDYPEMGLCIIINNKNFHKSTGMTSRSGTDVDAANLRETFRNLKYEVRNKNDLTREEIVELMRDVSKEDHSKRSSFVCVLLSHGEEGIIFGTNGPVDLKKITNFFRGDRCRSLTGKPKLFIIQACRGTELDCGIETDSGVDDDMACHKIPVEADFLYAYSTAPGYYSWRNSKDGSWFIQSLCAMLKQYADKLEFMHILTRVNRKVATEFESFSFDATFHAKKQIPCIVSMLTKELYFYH", "experiment": "NVS_ENZ_hCASP3: NovaScreen (NVS) Enzymatic Assay for human Caspase 3 (CASP3) (AID 2283139)", "outline": "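Recombinant human caspase-3 from E. coli with a fluorogenic substrate, read by fluorescence 1 h after dosing. Primary screen in duplicate at 25 uM. Actives (for example ≥30% inhibition) rerun as concentration-response up to 50 uM.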"}, "[4]": {"target": "human Aurora Kinase A - serine/threonine-protein Kinase 6 (AurA), AURKA (gene 6790) (UniProt O14965)", "sequence (O14965 whole entry, looked up)": "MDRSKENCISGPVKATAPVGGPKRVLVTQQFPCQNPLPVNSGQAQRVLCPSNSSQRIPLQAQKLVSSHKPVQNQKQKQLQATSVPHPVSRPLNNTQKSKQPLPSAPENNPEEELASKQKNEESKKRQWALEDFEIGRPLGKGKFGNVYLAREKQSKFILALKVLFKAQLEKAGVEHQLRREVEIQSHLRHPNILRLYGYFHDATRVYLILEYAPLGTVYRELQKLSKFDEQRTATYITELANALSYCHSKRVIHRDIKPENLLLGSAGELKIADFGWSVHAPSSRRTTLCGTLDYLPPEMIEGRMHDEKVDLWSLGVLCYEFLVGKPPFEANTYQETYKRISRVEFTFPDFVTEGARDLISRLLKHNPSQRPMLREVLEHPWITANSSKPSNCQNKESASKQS", "experiment": "NVS_ENZ_hAurA: NovaScreen (NVS) Enzymatic Assay for human Aurora Kinase A - serine/threonine-protein Kinase 6 (AurA) (AID 2283142)", "outline": "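Cell-free enzymatic assay with human Aurora A, 1 hour after dosing. Fluorescent substrate turnover detected after electrophoretic mobility shift separation of substrate and product. Screened at 25 uM, actives retested in concentration-response up to 50 uM.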"}, "[5]": {"target": "human Caspase 4 (CASP4), CASP4 (gene 837) (UniProt P49662)", "sequence (P49662 whole entry, looked up)": "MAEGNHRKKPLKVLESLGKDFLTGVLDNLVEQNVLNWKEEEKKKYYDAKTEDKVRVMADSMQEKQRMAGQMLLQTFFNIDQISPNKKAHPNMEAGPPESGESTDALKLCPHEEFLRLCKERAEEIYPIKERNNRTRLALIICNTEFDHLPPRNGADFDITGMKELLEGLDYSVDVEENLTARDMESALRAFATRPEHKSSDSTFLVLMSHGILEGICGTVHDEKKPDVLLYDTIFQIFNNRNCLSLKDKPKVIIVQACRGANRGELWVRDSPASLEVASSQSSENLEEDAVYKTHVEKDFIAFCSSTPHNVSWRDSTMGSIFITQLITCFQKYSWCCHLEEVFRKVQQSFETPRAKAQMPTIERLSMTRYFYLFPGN", "experiment": "NVS_ENZ_hCASP4: NovaScreen (NVS) Enzymatic Assay for human Caspase 4 (CASP4) (AID 2283143)", "outline": "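The cell-free assay used E. coli-expressed enzyme with a fluorogenic substrate, read 2 h after dosing. Signal loss was scored versus DMSO. Screening was in duplicate at 25 uM, then singleton concentration-response up to 50 uM.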"}, "[6]": {"target": "human Casein Kinase 1-delta (CK1D), CSNK1D (gene 1453) (UniProt P48730)", "sequence (P48730 whole entry, looked up)": "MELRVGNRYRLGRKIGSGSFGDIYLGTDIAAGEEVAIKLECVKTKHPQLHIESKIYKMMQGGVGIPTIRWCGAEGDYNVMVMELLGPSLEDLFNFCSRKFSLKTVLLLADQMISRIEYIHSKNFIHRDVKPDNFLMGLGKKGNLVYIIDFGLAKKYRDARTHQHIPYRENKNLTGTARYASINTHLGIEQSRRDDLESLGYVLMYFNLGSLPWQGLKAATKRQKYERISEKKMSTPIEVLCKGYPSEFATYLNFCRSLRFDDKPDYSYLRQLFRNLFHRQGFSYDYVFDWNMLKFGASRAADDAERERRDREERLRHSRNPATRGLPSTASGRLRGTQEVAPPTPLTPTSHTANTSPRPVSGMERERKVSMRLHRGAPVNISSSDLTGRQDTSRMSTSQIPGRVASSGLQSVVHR", "experiment": "NVS_ENZ_hCK1D: NovaScreen (NVS) Enzymatic Assay for human Casein Kinase 1-delta (CK1D) (AID 2283148)", "outline": "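Recombinant human CK1-delta, cell-free; fluorescent substrate with electrophoretic mobility-shift separation of product, read 1 h after dosing. Single 25 uM duplicate screen, then concentration-response up to 50 uM; loss of signal vs DMSO.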"}, "[7]": {"target": "human Colony Stimulating Factor 1 Receptor (CSF1R), CSF1R (gene 1436) (UniProt P07333)", "experiment": "NVS_ENZ_hCSF1R: NovaScreen (NVS) Enzymatic Assay for human Colony Stimulating Factor 1 Receptor (CSF1R) (AID 2283150)", "outline": "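Cell-free recombinant human CSF1R kinase with fluorescent substrate, product separated by electrophoretic mobility shift; read 1 h after dosing. Primary screen at 25 uM in duplicate, actives then in concentration-response up to 50 uM, relative to DMSO.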"}, "[8]": {"target": "human Ephrin type-A Receptor 2 (EphA2), EPHA2 (gene 1969) (UniProt P29317)", "sequence (P29317 whole entry, looked up)": "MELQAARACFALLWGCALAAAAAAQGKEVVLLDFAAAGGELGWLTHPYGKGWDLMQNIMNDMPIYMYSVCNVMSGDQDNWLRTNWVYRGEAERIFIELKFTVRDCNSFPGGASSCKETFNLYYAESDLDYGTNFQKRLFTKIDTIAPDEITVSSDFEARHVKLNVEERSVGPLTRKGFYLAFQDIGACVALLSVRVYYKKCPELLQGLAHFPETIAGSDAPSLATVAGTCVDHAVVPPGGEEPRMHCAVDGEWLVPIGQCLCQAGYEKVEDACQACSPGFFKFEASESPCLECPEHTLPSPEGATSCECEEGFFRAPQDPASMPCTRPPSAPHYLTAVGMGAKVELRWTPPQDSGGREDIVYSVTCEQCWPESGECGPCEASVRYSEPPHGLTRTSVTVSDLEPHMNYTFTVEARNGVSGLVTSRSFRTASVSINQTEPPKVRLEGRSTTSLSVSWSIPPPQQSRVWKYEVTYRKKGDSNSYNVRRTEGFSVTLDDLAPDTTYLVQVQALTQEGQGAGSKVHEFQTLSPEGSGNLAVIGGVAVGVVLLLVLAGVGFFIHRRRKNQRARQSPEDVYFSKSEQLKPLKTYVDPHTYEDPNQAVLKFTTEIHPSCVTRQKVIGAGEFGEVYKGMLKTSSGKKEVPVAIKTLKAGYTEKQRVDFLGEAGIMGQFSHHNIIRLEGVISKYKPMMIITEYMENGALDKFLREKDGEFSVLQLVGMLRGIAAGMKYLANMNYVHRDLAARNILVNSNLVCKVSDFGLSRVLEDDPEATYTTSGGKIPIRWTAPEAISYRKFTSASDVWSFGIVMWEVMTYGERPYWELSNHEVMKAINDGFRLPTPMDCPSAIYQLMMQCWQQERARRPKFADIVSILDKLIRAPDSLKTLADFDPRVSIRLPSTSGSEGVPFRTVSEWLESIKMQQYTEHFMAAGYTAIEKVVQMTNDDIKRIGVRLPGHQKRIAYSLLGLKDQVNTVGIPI", "experiment": "NVS_ENZ_hEphA2: NovaScreen (NVS) Enzymatic Assay for human Ephrin type-A Receptor 2 (EphA2) (AID 2283155)", "outline": "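Cell-free recombinant EphA2 kinase with specific substrate, 1 h, fluorescence with electrophoretic mobility-shift separation of substrate and product. Primary screen at 25 uM in duplicate; hits retested in singleton concentration-response up to 50 uM, referenced to DMSO.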"}, "[9]": {"target": "human Ephrin type-A Receptor 1 (EphA1), EPHA1 (gene 2041) (UniProt P21709)", "sequence (P21709 whole entry, looked up)": "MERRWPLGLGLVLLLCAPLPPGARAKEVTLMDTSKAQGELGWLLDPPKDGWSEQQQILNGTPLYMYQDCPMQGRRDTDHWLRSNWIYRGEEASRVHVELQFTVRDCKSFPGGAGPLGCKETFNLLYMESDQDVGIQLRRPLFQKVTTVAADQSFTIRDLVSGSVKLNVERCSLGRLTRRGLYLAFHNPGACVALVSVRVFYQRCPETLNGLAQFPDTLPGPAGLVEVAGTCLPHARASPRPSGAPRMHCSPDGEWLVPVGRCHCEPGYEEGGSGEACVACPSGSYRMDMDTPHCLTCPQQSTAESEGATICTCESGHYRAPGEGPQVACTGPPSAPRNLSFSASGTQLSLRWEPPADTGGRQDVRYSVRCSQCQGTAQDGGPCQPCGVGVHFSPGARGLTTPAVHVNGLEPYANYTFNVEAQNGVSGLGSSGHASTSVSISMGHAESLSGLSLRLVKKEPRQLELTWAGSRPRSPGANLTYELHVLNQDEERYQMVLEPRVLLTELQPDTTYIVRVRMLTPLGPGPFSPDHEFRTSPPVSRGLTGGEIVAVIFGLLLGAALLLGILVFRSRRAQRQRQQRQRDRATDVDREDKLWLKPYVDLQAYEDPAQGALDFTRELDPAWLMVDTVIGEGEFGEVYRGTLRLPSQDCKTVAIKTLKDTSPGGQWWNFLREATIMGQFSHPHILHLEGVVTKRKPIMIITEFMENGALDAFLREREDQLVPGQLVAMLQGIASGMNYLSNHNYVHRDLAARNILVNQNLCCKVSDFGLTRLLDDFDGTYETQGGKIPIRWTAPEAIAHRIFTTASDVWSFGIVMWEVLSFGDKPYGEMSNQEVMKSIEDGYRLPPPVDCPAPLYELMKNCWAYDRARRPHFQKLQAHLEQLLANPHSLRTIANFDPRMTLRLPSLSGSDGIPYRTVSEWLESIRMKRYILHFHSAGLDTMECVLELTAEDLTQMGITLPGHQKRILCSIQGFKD", "experiment": "NVS_ENZ_hEphA1: NovaScreen (NVS) Enzymatic Assay for human Ephrin type-A Receptor 1 (EphA1) (AID 2283158)", "outline": "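Cell-free enzymatic assay with recombinant EphA1 and fluorescent substrate; product separated by electrophoretic mobility shift, fluorescence intensity read 1 hour after dosing. Loss of signal versus DMSO baseline; primary duplicate screen at 25 uM, actives followed to 50 uM top concentration.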"}, "[10]": {"target": "human Fibroblast Growth Factor Receptor 1 (FGFR1), FGFR1 (gene 2260) (UniProt P11362)", "experiment": "NVS_ENZ_hFGFR1: NovaScreen (NVS) Enzymatic Assay for human Fibroblast Growth Factor Receptor 1 (FGFR1) (AID 2283159)", "outline": "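Cell-free recombinant kinase with fluorescent substrate, product separated by electrophoretic mobility shift; read 1 hour after dosing, loss of signal relative to DMSO. Initial screen in duplicate at 25 uM, actives followed in concentration series.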"}}, "note": "Results filed as inconclusive are left out. The source made the active and inactive calls. Rule for the calls: active = hit-call score of the fitted dose curve at least 0.9, where 1 is the maximum; inconclusive = response in the unintended direction; inactive = score below 0.9."}
{"molecule": "COC(=O)N(C(=O)N1CO[C@@]2(C(=O)OC)Cc3cc(Cl)ccc3C2=N1)c1ccc(OC(F)(F)F)cc1", "values": [{"measurement": "outcome", "setting": "[1]", "result": "inactive"}, {"measurement": "outcome", "setting": "[2]", "result": "inactive"}]}
{"molecule": "Nc1c(Cl)c(Cl)nc(C(=O)O)c1Cl", "values": [{"measurement": "AC50", "setting": "[1]", "result": "10.5 µM (active)"}, {"measurement": "outcome", "setting": "[3]", "result": "inactive"}]}
{"molecule": "O=c1n(Cl)c(=O)n(Cl)c(=O)n1Cl", "values": [{"measurement": "outcome", "setting": "[3]", "result": "inactive"}]}
{"molecule": "CCOc1nc(C(Cl)(Cl)Cl)ns1", "values": [{"measurement": "outcome", "setting": "Caspase-3 (Homo sapiens)", "result": "inactive"}]}
{"molecule": "CCCC(=NOCC)C1=C(O)CC(CC(C)SCC)CC1=O", "note": "(stereo not given)", "values": [{"measurement": "outcome", "setting": "[4]", "result": "inactive"}]}
{"molecule": "CCCCC(O)(Cn1cncn1)c1ccc(Cl)cc1Cl", "note": "(stereo not given)", "values": [{"measurement": "AC50", "setting": "[5]", "result": "9.08 µM (active)"}]}
{"molecule": "CN/C(=N\\[N+](=O)[O-])NCc1cnc(Cl)s1", "values": [{"measurement": "outcome", "setting": "[6]", "result": "inactive"}]}
{"molecule": "CCN(CC)C(=O)C(C)Oc1cccc2ccccc12", "note": "(stereo not given)", "values": [{"measurement": "outcome", "setting": "[7]", "result": "inactive"}]}
{"molecule": "Clc1nc(Cl)nc(Nc2ccccc2Cl)n1", "values": [{"measurement": "outcome", "setting": "[8]", "result": "inactive"}, {"measurement": "outcome", "setting": "[9]", "result": "inactive"}]}
{"molecule": "CC(C)NC(=O)N1CC(=O)N(c2cc(Cl)cc(Cl)c2)C1=O", "values": [{"measurement": "outcome", "setting": "[8]", "result": "inactive"}]}
{"molecule": "N#Cc1c[nH]cc1-c1cccc2c1OC(F)(F)O2", "values": [{"measurement": "outcome", "setting": "[9]", "result": "inactive"}]}
{"molecule": "O=C1C2CC=CCC2C(=O)N1SC(Cl)(Cl)Cl", "note": "(stereo not given)", "values": [{"measurement": "outcome", "setting": "[10]", "result": "inactive"}]}
